The values that follow come from PubChem BioAssay (NCATS).

Experiment [1] has as its system HaCat. Briefly: Cytotoxic Profiling of Annotated Libraries Using Quantitative High-Throughput Screening (AID 1296008). Also: nearly all actives have a fitted effect of over 60% in size. The note with it: Five cell lines viability, CellTiter-Glo ATP luminescence, 48-72 h; max response: stronger effect = lower value. In outline: (§1)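 Cytotoxicity was measured as CellTiter-Glo ATP luminescence, read after 10 min at room temperature. Compound treatment of the cells lasted 48 or 72 hr at 37 degrees Celsius in a qHTS format.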
Background: Cellular ATP, detected with luciferase, serves as a proxy for viable cell number.

For experiment [2], the system named is HACAT. Briefly: qHTS assay to identify novel small-molecules to repurpose for Merkel cell carcinoma treatment (AID 1296009). Also: nearly all actives have a fitted effect of over 60% in size. The note with it: MCC and control cell lines, CellTiter-Glo viability, 72 h; at 44.8 µM (top of the series) unless noted. In outline:
(§2)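 72 hr, 37 degree celsius; NPC 8-pt / MIPE 11-pt dose response; compound pinned in DMSO; CellTiter-Glo, 10 min RT, luminescence; normalized to no-cell and DMSO controls.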
(In general: In qHTS, concentration-response curves come from the screen itself.)

The subject of the next experiment is MKL-2. The description is as above. The following applies: MCC and control cell lines, CellTiter-Glo viability, 72 h; series mostly up to 46 µM. In a few lines: as §2
The test system of a further experiment is UISO. Described as above. The note with it: MCC and control cell lines, CellTiter-Glo viability, 72 h; series mostly up to 46 µM. In a few lines:
as §2

A further experiment concerns CAOV3. Briefly: Primary qHTS to identify gynecologic anti-cancer compounds using libraries of approved drugs and bioactive compounds (AID 1345084). Also: nearly all actives have a fitted effect of over 55% in size. The note with it: Gynecologic cancer cell panel viability, ATPlite luminescence, 48 h; series mostly up to 57.5 µM. In outline:
(§3)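 Measured: luminescence after ATPlite addition (15 min, RT). Exposure: 48 h, 37 C, 5% CO2.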

For another experiment, the system named is KB-3-1. Briefly: Cytotoxic Profiling of Annotated Libraries Using Quantitative High-Throughput Screening (AID 1296008). Also: nearly all actives have a fitted effect of over 60% in size. The note with it: Five cell lines viability, CellTiter-Glo ATP luminescence, 48-72 h; max response: stronger effect = lower value. In outline: as §1
The subject of another experiment is MCC-13. Briefly: qHTS assay to identify novel small-molecules to repurpose for Merkel cell carcinoma treatment (AID 1296009). Also: nearly all actives have a fitted effect of over 60% in size. The following applies: MCC and control cell lines, CellTiter-Glo viability, 72 h; series mostly up to 46 µM. In a few lines:
as §2

The next experiment concerns MCC-26. Described as above. The note with it: MCC and control cell lines, CellTiter-Glo viability, 72 h; series mostly up to 46 µM. In outline: as §2
Another experiment deals with MKL-1. The description is as above. The following applies: MCC and control cell lines, CellTiter-Glo viability, 72 h; series mostly up to 46 µM. In outline:
as §2

A further experiment has as its system WaGa. The description is as above. The following applies: MCC and control cell lines, CellTiter-Glo viability, 72 h; series mostly up to 46 µM. In a few lines:
as §2

The test system of another experiment is C33A. Briefly: Primary qHTS to identify gynecologic anti-cancer compounds using libraries of approved drugs and bioactive compounds (AID 1345084). Also: nearly all actives have a fitted effect of over 55% in size. The following applies: Gynecologic cancer cell panel viability, ATPlite luminescence, 48 h; series mostly up to 57.5 µM. In a few lines: as §3
The next experiment has as its system CASKI. Described as above. The note with it: Gynecologic cancer cell panel viability, ATPlite luminescence, 48 h; series mostly up to 57.5 µM. In a few lines: as §3
For the next experiment, the system named is Es-2. Described as above. The note with it: Gynecologic cancer cell panel viability, ATPlite luminescence, 48 h; series mostly up to 57.5 µM. In outline:
as §3

For a further experiment, the system named is HeLa. The experiment is described as above. The note with it: Gynecologic cancer cell panel viability, ATPlite luminescence, 48 h; series mostly up to 57.5 µM. In outline:
as §3

The subject of a further experiment is JEG-3. The experiment is described as above. The following applies: Gynecologic cancer cell panel viability, ATPlite luminescence, 48 h; series mostly up to 57.5 µM. In a few lines:
as §3

Another experiment has as its system OV90. The description is as above. The following applies: Gynecologic cancer cell panel viability, ATPlite luminescence, 48 h; series mostly up to 57.5 µM. In outline: as §3
The subject of the next experiment is NIH3T3. In words: Cytotoxic Profiling of Annotated Libraries Using Quantitative High-Throughput Screening (AID 1296008). Also: nearly all actives have a fitted effect of over 60% in size. The note with it: Five cell lines viability, CellTiter-Glo ATP luminescence, 48-72 h; max response: stronger effect = lower value. In outline:
as §1

The subject of a further experiment is Hek293T. Briefly: Primary qHTS to identify gynecologic anti-cancer compounds using libraries of approved drugs and bioactive compounds (AID 1345084). Also: nearly all actives have a fitted effect of over 55% in size. The following applies: Gynecologic cancer cell panel viability, ATPlite luminescence, 48 h, control line for the selectivity index; series mostly up to 57.5 µM. In a few lines:
as §3

Structures are written as SMILES. Where “and” joins values, the source holds several entries; their conditions need not be identical. Equal entries are not always repeated. Inconclusive results are not listed. Values without a mark were called inactive. Calls of active or inactive are those of the source. Calls follow the shape of the dose curve; as a rule, active = well fitted curve in the direction sought with a large enough effect; inconclusive = small, poorly fitted or top-dose-only effect, or another doubt; inactive = no such curve, though single readings can be large; an effect the other way counts as inactive or inconclusive.
% is scaled to controls: 0 for no effect and ±100 for the full control effect; potency is read from the fitted curve at half-maximal effect.

As to `CCC1=C[C@@H]2CN(C1)Cc1c([nH]c3ccccc13)[C@@](C(=O)OC)(c1cc3c(cc1OC)N(C)[C@H]1[C@@](O)(C(=O)OC)[C@H](OC(C)=O)[C@]4(CC)C=CCN5CC[C@]31[C@@H]54)C2`, the compound was classed as inactive in the experiment on HaCat [1] and in the experiment on HACAT [2]. For the same compound, the Potency is 18.8 nM (active) with MKL-2, 11.9 nM (active) in the experiment with UISO and 10000 nM (active) with CAOV3.
Consider `C[N+](C)(C)CCO`, for which the max response in the experiment on KB-3-1 is -9.9% and -0.543%.
On to `Nc1ncnc2n[nH]c(Nc3ccc(F)cc3)c12`, for which the compound was classed as inactive in the experiment on KB-3-1.
With `CC(CC1c2ccccc2CCc2ccccc21)CN(C)C` (stereo not given), the max response in the experiment with HaCat [1] is 1.42%. Besides, the Potency entry with MCC-13, in the experiment on MCC-26, in the experiment on MKL-1, in the experiment on UISO, with WaGa and in the experiment on C33A was “inactive” each time. For the same compound, the Potency entry in the experiment on CASKI, in the experiment on Es-2, in the experiment on HeLa and with JEG-3 was “inactive” each time. For the same compound, in the experiment on OV90, the Potency is 17800 nM (active).
`CCOC(=O)N1CCC(n2c(=O)[nH]c3cc(Cl)ccc32)CC1`: the max response in the experiment with HaCat [1] was -12.1%; with NIH3T3, 3.06%. Besides, the Potency result in the experiment on MCC-13, with MCC-26, in the experiment with MKL-1, in the experiment with C33A, with CAOV3 and in the experiment on CASKI was “inactive” throughout. For the same compound, the Potency result in the experiment on Es-2 and in the experiment on HeLa was “inactive” in each case.
Take `CCCCCCCCCCCC[N+](C)(C)Cc1ccccc1`: the Potency in the experiment on HaCat [1] is 4730 nM (active); in the experiment on NIH3T3, 6680 nM (active); with MCC-26, 23700 nM (active); in the experiment on MKL-1, 1060 nM (active); with MKL-2, 94.4 nM (active); in the experiment with UISO, 1190 nM (active). For the same compound, the Potency in the experiment on WaGa is 1880 nM (active); in the experiment on C33A, 2510 nM (active); in the experiment with CAOV3 it was 5620 nM (active); with CASKI, 2240 nM (active); in the experiment with Es-2, 7940 nM (active); in the experiment on HeLa it was 10000 nM (active). The Potency in the experiment on Hek293T is 15800 nM (active); in the experiment with OV90, 14100 nM (active).
Take `CC[C@@]1(O)C(=O)OCc2c1cc1n(c2=O)Cc2c-1nc1ccccc1c2/C=N/OC(C)(C)C`: the Potency is 42.2 nM (active) in the experiment with HaCat [1]; 266 nM (active) with NIH3T3; 84.1 nM (active) in the experiment with MCC-13; 94.4 nM (active) in the experiment with MCC-26; 37.6 nM (active) in the experiment on MKL-2; 168 nM (active) in the experiment with UISO. Moreover, the results for the Potency in the experiment on WaGa, in the experiment with Hek293T and with OV90 were 26.6 nM (active), 355 nM (active) and 8910 nM (active), respectively. Moreover, the Potency result with HeLa and with JEG-3 was “inactive” in each case.
Regarding `CCC(=O)O[C@]1(C(=O)COC)[C@@H](C)C[C@H]2[C@@H]3CCC4=CC(=O)C=C[C@]4(C)C3(F)[C@@H](O)C[C@@]21C` (stereo not given in full), the compound was classed as inactive with HaCat [1] and in the experiment on HACAT [2]. The Potency entry in the experiment on MCC-13, with MCC-26, in the experiment with MKL-1, in the experiment with MKL-2, in the experiment with UISO and in the experiment with WaGa was “inactive” in each case. Also, the Potency result in the experiment on C33A, in the experiment with CAOV3, in the experiment on CASKI, in the experiment on Es-2, in the experiment on HeLa and with Hek293T was “inactive” throughout. Moreover, the Potency result in the experiment with JEG-3 and with OV90 was “inactive” throughout.
On to `CC[C@@H]([C@H](C)O)n1ncn(-c2ccc(N3CCN(c4ccc(OC[C@@H]5CO[C@@](Cn6cncn6)(c6ccc(F)cc6F)C5)cc4)CC3)cc2)c1=O`, for which the max response in the experiment with HaCat [1] was -3.01%. Besides, the Potency result in the experiment with MCC-13, in the experiment with MCC-26, in the experiment on MKL-1, in the experiment on MKL-2, in the experiment on UISO and with WaGa was “inactive” throughout. Also, the Potency result in the experiment with CAOV3, in the experiment on HeLa and with JEG-3 was “inactive” each time. Further, the Potency with C33A is 11200 nM (active); in the experiment on OV90, 15800 nM (active).
`CCOC(=O)N1CCC(Nc2ccc(Cl)cc2N)CC1`: in the experiment on HaCat [1], the max response is -14.7%. Also, the Potency result in the experiment on MCC-13, in the experiment on MCC-26, with WaGa, in the experiment with C33A, with CAOV3 and in the experiment with CASKI was “inactive” each time. Further, the Potency entry with Es-2, with HeLa, in the experiment on Hek293T and with JEG-3 was “inactive” throughout. In addition, the Potency with MKL-1 was 21100 nM (active); in the experiment on MKL-2, 26600 nM (active).
